PubChem BioAssay (NCATS)
Records with an inconclusive call do not appear. Calls of active or inactive are those of the source. Calls follow the shape of the dose curve; as a rule, active = well fitted curve in the direction sought with a large enough effect; inconclusive = small, poorly fitted or top-dose-only effect, or another doubt; inactive = no such curve, though single readings can be large; an effect the other way counts as inactive or inconclusive.

Assays:
[1] = Quantitative High-Throughput drug screen in 47 multiple myeloma cell lines against the NCATS MIPE library collection: FR4_PLB cell viability assay (AID 1918924; also: nearly all actives have a fitted effect of over 35% in size; also: potency is read from the fitted curve at half-maximal effect)
In short: (§1)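 Steps: seed 500 cells per well; pin-transfer MIPE 4.0 library; incubate 48 h at 37C, 5% CO2, humidified; add CellTiter-Glo, 5 min room temperature; read luminescence.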

[2] = Quantitative High-Throughput drug screen in 47 multiple myeloma cell lines against the NCATS MIPE library collection: Delta47_JCRB cell viability assay (AID 1918925; also: nearly all actives have a fitted effect of over 45% in size; also: potency is read from the fitted curve at half-maximal effect)
In short: (§2)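 We plated 500 myeloma cells per well, pinned in MIPE 4.0 compounds, and incubated for 48 hours at 37C. ATP was then quantified with CellTiter-Glo, with DMSO and media-only wells defining 100% and 0%.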

[3] = Quantitative High-Throughput drug screen in 47 multiple myeloma cell lines against the NCATS MIPE library collection: EJM_DSMZ cell viability assay (AID 1918926; also: nearly all actives have a fitted effect of over 30% in size; also: potency is read from the fitted curve at half-maximal effect)
In short: as §2

[4] = Quantitative High-Throughput drug screen in 47 multiple myeloma cell lines against the NCATS MIPE library collection: AMO1_DSMZ cell viability assay (AID 1918927; also: nearly all actives have a fitted effect of over 30% in size; also: potency is read from the fitted curve at half-maximal effect)
In short: as §2

[5] = Quantitative High-Throughput drug screen in 47 multiple myeloma cell lines against the NCATS MIPE library collection: ARP1_JJKsccF8 cell viability assay (AID 1918928; also: nearly all actives have a fitted effect of over 40% in size; also: potency is read from the fitted curve at half-maximal effect)
In short: (§3)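 Each line was plated at 500 cells/well and treated 48 h with library drugs. Viability came from CellTiter-Glo luminescence relative to DMSO and cell-free medium controls.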

[6] = Quantitative High-Throughput drug screen in 47 multiple myeloma cell lines against the NCATS MIPE library collection: ARD_JJKsccE7 cell viability assay (AID 1918929; also: potency is read from the fitted curve at half-maximal effect)
In short: as §2

[7] = Quantitative High-Throughput drug screen in 47 multiple myeloma cell lines against the NCATS MIPE library collection: Karpas620_DSMZ cell viability assay (AID 1918959); also: nearly all actives have a fitted effect of over 30% in size; also: potency is read from the fitted curve at half-maximal effect
In short: as §1

[8] = Quantitative High-Throughput drug screen in 47 multiple myeloma cell lines against the NCATS MIPE library collection: KMM1_JCRB cell viability assay (AID 1918960); also: nearly all actives have a fitted effect of over 30% in size; also: potency is read from the fitted curve at half-maximal effect
In short: as §3

[9] = Quantitative High-Throughput drug screen in 47 multiple myeloma cell lines against the NCATS MIPE library collection: JIM3_ECACC cell viability assay (AID 1918963; also: nearly all actives have a fitted effect of over 35% in size; also: potency is read from the fitted curve at half-maximal effect)
In short: as §1

[10] = Quantitative High-Throughput drug screen in 47 multiple myeloma cell lines against the NCATS MIPE library collection: JIM1_ECACC cell viability assay (AID 1918964; also: potency is read from the fitted curve at half-maximal effect)
In short: as §2

[11] = Quantitative High-Throughput drug screen in 47 multiple myeloma cell lines against the NCATS MIPE library collection: INA6_PLB cell viability assay (AID 1918965; also: nearly all actives have a fitted effect of over 55% in size; also: potency is read from the fitted curve at half-maximal effect)
In short: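 CellTiter-Glo luminescence (ATP) after 48 h compound exposure, 37C/5% CO2; 500 cells/well; MIPE 4.0 approved/investigational drugs pinned in; DMSO = 100%, media only = 0% viability.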

[12] = Quantitative High-Throughput drug screen in 47 multiple myeloma cell lines against the NCATS MIPE library collection: JJN3_DSMZ cell viability assay (AID 1918966; also: potency is read from the fitted curve at half-maximal effect; nearly all actives have a fitted effect of over 50% in size)
In short: as §2

[13] = Quantitative High-Throughput drug screen in 47 multiple myeloma cell lines against the NCATS MIPE library collection: H1112_PLB cell viability assay (AID 1918967; also: nearly all actives have a fitted effect of over 30% in size; also: potency is read from the fitted curve at half-maximal effect)
In short: as §2

[14] = Quantitative High-Throughput drug screen in 47 multiple myeloma cell lines against the NCATS MIPE library collection: Karpas25_ECACC cell viability assay (AID 1918968; also: nearly all actives have a fitted effect of over 35% in size; also: potency is read from the fitted curve at half-maximal effect)
In short: as §2

[15] = Quantitative High-Throughput drug screen in 47 multiple myeloma cell lines against the NCATS MIPE library collection: KMS27_JCRB cell viability assay (AID 1918970); also: nearly all actives have a fitted effect of over 30% in size; also: potency is read from the fitted curve at half-maximal effect
In short: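 Luminescent ATP read-out (CellTiter-Glo, 5 min at room temperature) after 48 h compound exposure of 500 KMS27_JCRB cells per well; DMSO wells define full viability and media-only wells zero.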

[16] = test system: Nanoluciferase (engineered Oplophorus gracilirostris luciferase); experiment: Primary Nanoluciferase (NLuc) qHTS assay for identification of artifact compounds. (AID 1845222);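 also: NLuc secreted into diluted conditioned medium of S16 cells; series mostly up to about 54 µM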
In short: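 qHTS format, against NLuc in S16 cell-conditioned medium. Nano-Glo substrate 1:100 was added after 15 min at room temperature. Luminescence was taken after a further 5 min.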

[17] = Primary redox qHTS assay for identification of artifact compounds. (AID 1845223)
In short: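 Redox-cycling detection via DTT (250 uM final) oxidation coupled to Amplex Red (25 uM)/HRP (250 mU/mL) in HBSS. 15 min preincubation plus 30 min after DTT, room temperature. Ex/Em 525/598 nm; 4-parameter Hill fit against DMSO and 10 uM DA3003.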

[18] = Quantitative High-Throughput drug screen in 47 multiple myeloma cell lines against the NCATS MIPE library collection: KHM11_PLB cell viability assay (AID 1918962); also: nearly all actives have a fitted effect of over 35% in size; also: potency is read from the fitted curve at half-maximal effect
In short: as §1

[19] = Quantitative High-Throughput drug screen in 47 multiple myeloma cell lines against the NCATS MIPE library collection: KMS12BM_JCRB cell viability assay (AID 1918971)
In short: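 Viability readout: CellTiter-Glo luminescence following 5 min room-temperature incubation with reagent. Prior exposure: 48 h, 37C, humidified 5% CO2, 500 cells per well.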

Measured: Potency

COc1cc([C@@H]2c3cc4c(cc3[C@@H](O)C3COC(=O)C32)OCO4)cc(OC)c1O (stereo not given in full)
active: [1] 6.6 nM | [2] 26.4 nM | [3] 46.9 nM | [4] 1 nM | [5] 20.9 nM | [6] 8.3 nM | [7] 18.7 nM | [8] 18.7 nM | [9] 33.2 nM | [10] 4.2 nM | [11] 41.8 nM | [12] 118 nM | [13] 52.6 nM | [14] 59 nM | [15] 14.8 nM

CC(N[C@H]1C[C@H]1c1ccccc1)c1ccc2c(c1)OCCO2 (stereo not given in full)
active: [5] 8330 nM
not listed: [6] | [12] | [19]
inactive: all other assays above

C[C@]12CCC(=O)C(O)=C1CC[C@@H]1[C@H]3CCC(=O)[C@@]3(C)CC[C@@H]12
active: [19] 20900 nM
inactive: [1] | [2] | [3] | [4] | [7] | [8] | [18] | [9] | [13] | [15]

CC=C(C)C(=O)O[C@H]1C(C)=C2[C@@H]3OC(=O)[C@@](C)(O)[C@@]3(O)[C@@H](OC(=O)CCC)C[C@](C)(OC(C)=O)[C@@H]2[C@@H]1OC(=O)CCCCCCC
active: [1] 26.4 nM | [2] 235 nM | [3] 37.2 nM | [5] 29.6 nM | [18] 332 nM | [9] 264 nM | [11] 93.5 nM | [12] 46.9 nM | [13] 526 nM | [14] 83.3 nM | [19] 41.8 nM
inactive: [7] | [15]

CC1(N2CCC(n3c([C@@H]4CCCNC4)nc4ccccc43)CC2)CCCCCCC1
inactive: [16] | [17] | [3]
active: [1] 23500 nM | [4] 26400 nM | [7] 9350 nM | [8] 16600 nM | [18] 6620 nM | [11] 14800 nM | [14] 18700 nM | [15] 14800 nM

O=C(Oc1ccc([N+](=O)[O-])cc1)N1CCC(C(O)(c2ccc3c(c2)OCO3)c2ccc3c(c2)OCO3)CC1
active: [9] 8330 nM | [11] 10500 nM | [13] 10500 nM
inactive: [16] | [17] | [1] | [3] | [5] | [15]
